Laboratory results as given in PubChem BioAssay.

molecular target: PEG-3 (UniProt Q6IN02); assay: Peg3 promoter luciferase inhibitors, potency, dose response, cell-based, HeLa, CREF/GAPDH counter-screen panel (AID 624167); conditions: CREF/GAPDH counter-screens; HeLa PEG-Prom luciferase reporter, overnight, run 2, dose range 1, at 100 µM (top of the series) unless noted
Sequence (Q6IN02 whole entry, looked up): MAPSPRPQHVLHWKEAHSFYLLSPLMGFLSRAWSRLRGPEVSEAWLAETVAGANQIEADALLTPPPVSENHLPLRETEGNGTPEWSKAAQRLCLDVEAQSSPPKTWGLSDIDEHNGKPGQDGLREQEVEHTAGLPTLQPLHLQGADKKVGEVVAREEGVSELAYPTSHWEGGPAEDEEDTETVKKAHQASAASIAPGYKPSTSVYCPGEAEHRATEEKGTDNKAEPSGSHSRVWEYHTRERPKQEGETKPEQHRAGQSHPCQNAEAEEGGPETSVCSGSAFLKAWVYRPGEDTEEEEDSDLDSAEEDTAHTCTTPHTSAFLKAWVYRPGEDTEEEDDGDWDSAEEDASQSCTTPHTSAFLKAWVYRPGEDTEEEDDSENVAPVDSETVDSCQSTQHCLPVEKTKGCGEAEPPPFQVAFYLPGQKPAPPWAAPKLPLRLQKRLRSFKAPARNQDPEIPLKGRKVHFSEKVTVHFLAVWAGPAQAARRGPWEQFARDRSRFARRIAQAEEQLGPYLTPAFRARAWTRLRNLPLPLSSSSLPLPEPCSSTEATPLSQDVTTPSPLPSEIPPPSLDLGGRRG

| Structure (SMILES) | inhibition |
| --- | --- |
| Cn1c(=O)c(C(=O)CCl)c(N)n(Cc2ccccc2)c1=O | 97.2% |
| CCc1ccc(OCCNc2cc(N3CCNC(C)C3)ccc2[N+](=O)[O-])cc1 (stereo unspecified) | 101% |
| O=C(Nc1ccc(S(=O)(=O)NC2=NCCCCC2)cc1)c1ccc([N+](=O)[O-])s1 | 101% |
| CCCCCCCn1c(=N)n(CC(O)c2ccco2)c2ccccc21 (stereo unspecified) | 99.1% |
| COc1ccc(C(=O)Nc2cccc(C(=O)N/N=C/c3ccc(OC)cc3OC)c2)cc1 | 93.1% |
| CN(C)S(=O)(=O)c1cccc(NC(=O)CSc2cccc3cccnc23)c1 | 101% |
| CC1(C)C(=O)C=CC(=O)C(C)(C)C(=O)C=CC(=O)C(C)(C)C2=CC=C(O2)C(C)(C)C(=O)C=CC1=O | 98.9% |
| CC1(C)CC(NC(=O)c2sc3cc(Cl)ccc3c2Cl)CC(C)(C)N1 | 101% |
| Cc1cccc(/C=C2/Sc3ccc(C(=O)NCCN4CCCC4)cc3NC2=O)c1 | 101% |
| NC(=O)c1nsc(C(=O)N(c2ccccc2F)C(C(=O)NCc2ccccc2)c2ccc(O)cc2)c1N (stereo unspecified) | 99.3% |
| CCCCCCCCNCCS(=O)(=O)NCc1ccc(OC)cc1 | 95.7% |
| Cc1ccc(Cn2c(=N)n(CC(=O)c3ccccc3)c3ccccc32)cc1 | 102% |
| Cc1ccc2[nH]c3c(c2c1)CCCC3NC(=O)CCl (stereo unspecified) | 96.5% |
| CCOC(=O)C1CCN(c2cc3c(cc2NC(=O)c2ccccc2OCC)n(C)c(=O)n3C)CC1 | 101% |
| COc1ccc(-c2sc3ccccc3c2-c2ccc(OCCN3CCCCC3)cc2)cc1 | 100% |
| CCN(Cc1ccccc1)S(=O)(=O)c1ccc(C(=O)N(CCCN(C)C)c2nc3cc4c(cc3s2)OCCO4)cc1 | 101% |
